Test systems include CDC2L2; CDK2; CDK3; CDK4-cyclinD1; CDK4-cyclinD3; CDK4; CDK5; CDK7; CDK8; CDK9; CDKL1; CDKL2; CDKL3; CDKL5; CHEK1; CHEK2; CIT; CLK1.
What all share (settings): concentration: 1 μM,replicates: in singlicate; n = 1
The subject of the next assay is T1, CDC2L5.
T1 construct: gene CDK13

In the next assay the test system is T2, CDK11.
T2 construct: gene CDK19

Molecules are shown by their SMILES.
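Further: KINOMEscan kinase panel screen.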

In the case of `Cc1ccc(CC(=O)N2CCc3cc(-c4cn(C)c5ncnc(N)c45)ccc32)cc1` [GSK2634758], the “%Inh” value came to 21% in the assay with CDC2L2; 0% in the assay on CDC2L5; 72% with CDK11; 5% in the assay on CDK2; 0% with CDK3; 0% with CDK4-cyclinD1. The “%Inh” value came to 0% in the assay with CDK4-cyclinD3; 26% in the assay on CDK4; 10% with CDK5; 1% with CDK7; 83% in the assay on CDK8; 0% in the assay on CDK9. The “%Inh” value in the assay on CDKL1 came out at 8%; with CDKL2, 0%; in the assay on CDKL3, 0%; in the assay on CDKL5 it was 0%; in the assay with CHEK1, 1%; in the assay with CHEK2 it was 17%. Also, the “%Inh” value in the assay on CIT is recorded as 19%; with CLK1 it was 13%.
On to `Cn1ccc2ncnc(Oc3ccc(NC(=O)Nc4ccnc(C(F)(F)F)c4)c(Cl)c3)c21`, for which the “%Inh” value is recorded as 0% in the assay with CDC2L2; 20% in the assay on CDC2L5; 98% in the assay with CDK11; 0% with CDK2; 0% in the assay on CDK3; 0% with CDK4-cyclinD1. Also, the “%Inh” value with CDK4-cyclinD3 is given as 0%; in the assay on CDK4, 0%; with CDK5, 0%; with CDK7, 1%; in the assay on CDK8, 95.5%; in the assay on CDK9 it was 0%. For the same compound, the “%Inh” value in the assay with CDKL1 is 34%; in the assay with CDKL2 it was 3%; in the assay with CDKL3 it was 0%; in the assay with CDKL5 it was 19%; with CHEK1, 0%; in the assay on CHEK2 it was 2%. The “%Inh” value is given as 18% in the assay on CIT and 0% with CLK1.
For `C[C@@H](Oc1cc(-n2cnc3cc(-c4ccncc4)ccc32)sc1C(N)=O)c1ccccc1Cl` [GSK479719], the “%Inh” value in the assay on CDC2L2 is 0%; in the assay with CDC2L5, 0%; in the assay with CDK11 it was 0%; in the assay on CDK2, 42%; with CDK3, 29%; in the assay on CDK4-cyclinD1, 0%. Also, the “%Inh” value turned out to be 21% with CDK4-cyclinD3; 0% with CDK4; 0% in the assay with CDK5; 1% with CDK7; 12% in the assay with CDK8; 4% in the assay with CDK9. Further, the “%Inh” value amounted to 21% in the assay with CDKL1; 33% with CDKL2; 0% with CDKL3; 0% in the assay on CDKL5; 4% in the assay on CHEK1; 0% with CHEK2. Also, the results for the “%Inh” value in the assay on CIT and with CLK1 were 24% and 73%, respectively.
As for `COc1cc2nccc(Nc3ccc(Oc4ccccc4)cc3)c2cc1OC.Cl` [GI261656], the “%Inh” value in the assay on CDC2L2 turned out to be 28%; in the assay with CDC2L5, 0%; in the assay with CDK11, 0%; in the assay on CDK2, 0%; in the assay with CDK3, 0%; in the assay on CDK4-cyclinD1 it was 0%. Moreover, the “%Inh” value with CDK4-cyclinD3 is 0%; in the assay on CDK4, 44%; in the assay with CDK5, 0%; in the assay with CDK7, 0%; with CDK8, 38%; in the assay on CDK9 it was 0%. In addition, the “%Inh” value in the assay with CDKL1 is recorded as 0%; in the assay on CDKL2, 10%; with CDKL3, 0%; with CDKL5 it was 0%; in the assay on CHEK1, 0%; in the assay with CHEK2, 67%. Moreover, the “%Inh” value is on record as 0% with CIT and 19% in the assay on CLK1.
For the compound `O=C(NCC1CC1)c1ccc(-c2cc(C(=O)NC3CC3)ccc2F)cc1` [GW810445], the “%Inh” value is listed as 0% in the assay on CDC2L2; 7% in the assay on CDC2L5; 32% in the assay with CDK11; 0% with CDK2; 7% in the assay with CDK3; 0% with CDK4-cyclinD1. For the same compound, the “%Inh” value was 0% in the assay on CDK4-cyclinD3; 1% in the assay with CDK4; 0% in the assay on CDK5; 0% in the assay with CDK7; 62% in the assay on CDK8; 0% with CDK9. Also, the “%Inh” value was 0% in the assay with CDKL1; 0% in the assay on CDKL2; 28% in the assay on CDKL3; 0% in the assay on CDKL5; 0% in the assay on CHEK1; 0% in the assay with CHEK2. In addition, the “%Inh” value in the assay on CIT is 25%; in the assay on CLK1 it was 0%.
Take `Cn1ccc2ncnc(Oc3ccc(NC(=O)Nc4cncc(C(F)(F)F)c4)c(Cl)c3)c21`: the “%Inh” value in the assay with CDC2L2 turned out to be 0%; in the assay on CDC2L5 it was 51%; with CDK11, 97.7%; in the assay on CDK2, 0%; with CDK3, 0%; with CDK4-cyclinD1, 0%. Besides, the “%Inh” value in the assay with CDK4-cyclinD3 was 0%; in the assay with CDK4, 0%; in the assay with CDK5 it was 0%; with CDK7 it was 0%; in the assay on CDK8, 95%; with CDK9 it was 0%. In addition, the “%Inh” value in the assay on CDKL1 was 0%; in the assay with CDKL2, 0%; with CDKL3 it was 0%; with CDKL5 it was 0%; with CHEK1, 0%; in the assay with CHEK2, 9%. In addition, the “%Inh” value in the assay on CIT is given as 44%; in the assay on CLK1 it was 0%.
For the compound `Cc1ccc(Nc2ccnc(Nc3ccc4c(c3)CS(=O)(=O)C4)n2)cc1O.Cl` [GW579362], the “%Inh” value is recorded as 46% in the assay with CDC2L2; 0% in the assay with CDC2L5; 0% in the assay with CDK11; 89% in the assay with CDK2; 77% in the assay with CDK3; 88% in the assay with CDK4-cyclinD1. Besides, the “%Inh” value in the assay with CDK4-cyclinD3 came out at 73%; in the assay on CDK4, 43%; in the assay on CDK5 it was 95%; with CDK7, 23%; with CDK8, 38%; with CDK9, 37%. Moreover, the “%Inh” value in the assay on CDKL1 was 36%; in the assay on CDKL2 it was 41%; in the assay with CDKL3, 0%; with CDKL5, 0%; with CHEK1, 0%; in the assay with CHEK2, 14%. Also, the “%Inh” value with CIT stood at 69%; in the assay with CLK1 it was 81%.
As for `CC(C)S(=O)(=O)N1CCN(Cc2ccc3c(c2)nc(NC(=O)c2ccsc2)n3C[C@H](O)c2ccccc2)CC1` [GW635815], the “%Inh” value was determined as 4% in the assay on CDC2L2; 0% in the assay with CDC2L5; 6% with CDK11; 0% in the assay with CDK2; 25% with CDK3; 0% in the assay with CDK4-cyclinD1. Further, the “%Inh” value amounted to 0% in the assay on CDK4-cyclinD3; 42% with CDK4; 0% with CDK5; 8% in the assay on CDK7; 15% in the assay with CDK8; 0% with CDK9. Also, the “%Inh” value with CDKL1 is on record as 8%; with CDKL2, 6%; in the assay with CDKL3 it was 0%; in the assay with CDKL5 it was 0%; with CHEK1 it was 0%; in the assay on CHEK2 it was 32%. In addition, the “%Inh” value with CIT worked out at 98.4%; in the assay on CLK1, 98.5%.

Source of the values: paper PMC5540273 (PLoS ONE, 2017).
